# Assay outcomes deposited in PubChem BioAssay by The Scripps Research Institute Molecular Screening Center.
# DAX1 inh-1 – inhibitors of DAX1 repression of SF-1 activated StAR promoter; HEK293T StAR-luciferase reporter, SF-1/DAX-1 repression relief; inhibition, % at 6.8 µM; 370,000 tested, 1.1% active;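 active = inhibition above the mean over all tested compounds plus 3 SD, cut at about 3.6% in these data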;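 note: 0% = DAX-1 cells with DMSO and 100% = cells lacking DAX-1 with DMSO; higher inhibition means more luminescence from relief of DAX-1 repression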
# hcDAF12 agonist – activates DAF-12 receptor from parasite H. contortus | HEK293 hcDAF-12 lit1-tk-luc reporter, luminescence; 0% DMSO, 100% Δ7-dafachronic acid | activation, % at 6.8 µM | 370,000 tested, 1.4% active;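 active = activation above the mean of all tested compounds plus 3 SD, cut at about 5.5% in these data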;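 note: 100% = response to 3 µM Δ7-dafachronic acid high control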
# AHR activator – activates the human aryl hydrocarbon receptor; 320,000 tested, 2.5% active; activation, % at 5 µM; P35869; AHR-responsive luciferase reporter cells, luminescence; in the data active = activation above about 47%;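 note: 0% = vehicle wells and 100% = reference agonist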
# ssDAF12 agonist – S. stercoralis DAF-12 activation, primary screen; 370,000 tested, 1% active; HEK293 ssDAF-12/GRIP1 lit1-tk-luc reporter, luminescence; % of 3 µM dafachronic acid response; activation, % at 6.8 µM;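 active = activation above the mean over all tested compounds plus 3 SD, cut at about 0.9% in these data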;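 note: 0% = DMSO-only wells and 100% = 3 µM delta7-dafachronic acid wells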
# hgDAF-12 ag – agonists of H. glycines DAF-12 nuclear receptor; HEK293 GAL4-hgDAF12 UAS-luciferase reporter, agonist luminescence; normalized to butyrate control; activation, % at 6.8 µM; 370,000 tested, 1.8% active;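 active = activation above a cutoff set at the mean of all screened compounds plus 3 SD, cut at about 10% in these data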;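 note: 0% = DMSO wells and 100% = sodium butyrate wells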
# DAX1 inh-2 – inhibitors of human orphan nuclear receptor DAX1 (NR0B1) | 340,000 tested, 0.99% active | AID 504766 | inhibition, % at 6.75 µM | HEK293 Gal4-DAX1 luciferase reporter, luminescence | P51843;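 active = inhibition above the mean over all tested compounds plus 3 SD, cut at about 4.2% in these data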;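 note: 0% = DAX1-transfected cells with DMSO and 100% = empty-vector control cells with DMSO; inhibition shows as a rise in luminescence from relieved DAX1 repression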
# Target sequence (P51843 207-470 limits assumed): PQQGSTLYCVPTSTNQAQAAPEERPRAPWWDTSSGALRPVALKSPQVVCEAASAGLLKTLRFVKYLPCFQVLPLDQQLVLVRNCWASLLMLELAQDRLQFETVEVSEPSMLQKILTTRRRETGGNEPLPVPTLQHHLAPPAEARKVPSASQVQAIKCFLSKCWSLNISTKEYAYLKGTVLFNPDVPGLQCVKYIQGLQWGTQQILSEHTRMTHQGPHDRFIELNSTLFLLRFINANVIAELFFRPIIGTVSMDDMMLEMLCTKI
# DAX1 inh confirm – confirmation of human DAX1 (NR0B1) inhibitors; shares compounds with DAX1 inh-1; HEK293T StAR-promoter luciferase reporter, SF-1/DAX-1 repression; inhibition, % at 6.8 µM; 2,400 tested, 87% active; AID 652134;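 active = inhibition above the average of every tested compound plus 3 SD, cut at about 3.8% in these data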;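 note: 0% = DAX-1 cells with DMSO and 100% = no DAX-1 control cells with DMSO; active compounds raise luminescence by relieving repression of the StAR reporter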
# SF1 mutant ctr – counter-screen for DAX1 inhibitors: nonselective inhibitors with SF-1 AF2 mutant | inhibition, % at 6.8 µM | 2,400 tested, 78% active | HEK293 StAR-luciferase, luminescence | shares compounds with DAX1 inh-1;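 active = inhibition above the mean of all tested compounds plus 3 SD, cut at about 3% in these data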;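 note: 0% = DAX-1 transfected cells with DMSO and 100% = cells without DAX-1 with DMSO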
# LXRb hcDAF ctr – counter-screen for hcDAF-12 agonists: agonists of human LXR-beta. 3,400 tested, under 10 active. shares compounds with hcDAF12 agonist. activation, % at 6.8 µM. AID 743027. HEK293 Gal4-LXR tk-luc reporter, luminescence, 24 h; normalized: DMSO 0%, positive control 100%;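 active = mean percent activation of the reporter above a cutoff set as the average over tested compounds plus their standard deviation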
# hcDAF12 ag – confirmation of H. contortus DAF-12 agonists; shares compounds with hcDAF12 agonist; HEK293 hcDAF-12 lit1-tk-luc reporter, luminescence; % of Δ7-dafachronic acid response; activation, % at 6.8 µM; 3,400 tested, 61% active;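 active = mean activation across triplicate tests above the threshold derived from the earlier primary screen, cut at about 5.5% in these data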;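 note: 0% = DMSO only wells and 100% = 3 µM Δ7-dafachronic acid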
# Numbers without * were called inactive; · = not tested or not shown. Compounds with a hit are over-represented: about 5.7% of the library has one in this group of screens.
SMILES,DAX1 inh-1,hcDAF12 agonist,AHR activator,ssDAF12 agonist,hgDAF-12 ag,DAX1 inh-2,DAX1 inh confirm,SF1 mutant ctr,LXRb hcDAF ctr,hcDAF12 ag
O=C(COc1cccnc1[N+](=O)[O-])Nc1ccc2c(c1)OC(F)(F)O2,-1,-2,-7,-2,0,-1,·,·,·,·
OCCNc1nc(N2CCCC2)nc(N2CCCC2)n1,0,-1,1,-2,-2,0,·,·,·,·
Brc1csc(/C=N/Nc2nc3ccccc3s2)c1,5.9*,13*,100*,2.4*,20*,4,15*,11*,2,9.1*
COC(=O)c1sccc1NC(=O)Nc1ccc(C)cc1,8.5*,5.9*,·,1.4*,13*,2,4.6*,2,·,·
Cc1cccc(OCC(=O)Nc2nccs2)c1C,12*,8.6*,20,1,12*,2,13*,8.0*,1,6.4*
O=C(NC1CCCCC1)c1cc(F)cc2c1OCOC2,0,-2,-2,-1,2,2,·,·,·,·
Cc1cc(C(=O)Nc2cccc(C(=O)O)c2)c(C)o1,1,-1,2,-1,6,0,·,·,·,·
Cc1ccc2c(c1)Cc1nc3ccccc3nc1-2,7.4*,17*,25,2.8*,20*,-2,14*,8.5*,2,15*
CCN(C(=O)Cc1c(C(=O)O)n(CC)c2ccccc12)c1cccc(C(F)(F)F)c1,0,-1,1,-1,-1,0,·,·,·,·
Cc1ccc(S(=O)(=O)NC(C(=O)N2CCOCCOCCOCC2)c2ccccc2)cc1 (stereo not given),0,0,-4,-1,-2,·,·,·,·,·
COC(=O)[C@]12C[C@H](CC(=O)N3CCN(C(=O)c4ccco4)CC3)C(=O)N(CCC3=CCCCC3)C1=C[C@H](C(C)(C)C)O[C@@H]2C,1,1,·,-1,1,·,·,·,·,·
O=c1c2c(nc3cc(-c4ccc(F)cc4)[nH]n13)CCCC2,5.4*,6.9*,11,1,10,-1,11*,3.4*,1,5
COc1ccc(C2CC(c3c(O)cc(C)oc3=O)=NCCS2)c(OC)c1 (stereo not given),·,·,6,·,·,0,·,·,·,·
CCCCc1nc2cc(C(=O)N(C)C3CCOCC3)ccc2o1,4.6*,7.6*,13,1,10,1,5.5*,6.8*,0,3
CN(C)c1ccc2c(c1)Sc1cc(N(C)C)ccc1N2C(=O)c1ccccc1,-1,-1,2,-2,-2,-1,·,·,·,·
COc1ccc(/C=N\Nc2ccccc2[N+](=O)[O-])c(C(=O)O)c1OC,0,1,5,-1,2,2,·,·,·,·
CC1(O)C(c2ccccc2)=Nc2ccccc21 (stereo not given),5.3*,9.9*,·,0,11*,4.5*,13*,7.6*,1,6.5*
O=c1[nH]c2ccccc2nc1Cc1ccccc1,0,2,39,-2,-2,-1,·,·,·,·
CCc1ccc(NC(=O)c2cnn3ccccc23)cc1,5.5*,12*,25,1,5,-4,6.1*,1,2,19*
Cc1c(C(=O)N(CCO)Cc2ccccc2)oc2c(F)cccc12,1,2,20,0,4,2,·,·,·,·
CC(C)(C)c1ccc(C(=O)NC(=S)N2CCOCC2)cc1,7.0*,3,29,0,13*,4,8.8*,3.4*,·,·
CCCn1nc(C(=O)NNC(=O)CSC(C)C(=O)Nc2cc(C)on2)c2ccccc2c1=O (stereo not given),1,-2,0,-1,-2,1,·,·,·,·
Cn1ccc(C(=O)Nc2sc3c(c2C(N)=O)CCCCC3)n1,10*,7.8*,8,-1,12*,2,4.9*,3,1,6.9*
COc1cccc(CN(C)C(=O)c2ccc3nccnc3c2)c1,0,0,33,-1,-2,0,·,·,·,·
N/C(=N\OC(=O)/C=C/c1ccc(Br)cc1)c1ccccn1,4.7*,8.0*,16,2.2*,12*,0,9.3*,7.0*,1,8.3*
SMILES,DAX1 inh-1,hcDAF12 agonist,AHR activator,ssDAF12 agonist,hgDAF-12 ag,DAX1 inh-2,DAX1 inh confirm,SF1 mutant ctr,LXRb hcDAF ctr,hcDAF12 ag
CC(=O)NC(c1cccc(F)c1)c1nc(-c2cc3ccccc3o2)cs1 (stereo not given),1,-2,·,-1,-1,·,·,·,·,·
Cc1ccc(C(=O)Nc2ccc(N3CCOCC3)nc2N2CCOCC2)cc1,-1,-1,2,-2,-3,2,·,·,·,·
Cn1sc(NC(=O)c2ccc(Cl)cc2)nc1=O,1,3,10,0,3,0,·,·,·,·
O=C(CNC(=O)c1ccc(Br)cc1)c1ccc(Br)cc1,0,0,-3,-1,-1,-2,·,·,·,·
COc1ccc(CCN2CCCC(CN(C)C(=O)c3ccoc3)C2)cc1 (stereo not given),10*,7.2*,·,0,13*,0,8.8*,5.5*,0,2
O=C(CSc1ncn(-c2ccccc2)n1)Nc1ccc2c(c1)OCCO2,0,1,4,0,2,1,·,·,·,·
O=C(Nc1ccc([N+](=O)[O-])cc1)C(=O)Nc1cccc(C(=O)O)c1,5.4*,11*,-9,2.7*,13*,-7,12*,8.5*,2,25*
CC(OC(=O)/C=C/c1ccccc1)C(=O)N1CCc2ccccc21 (stereo not given),1,-1,3,-1,2,1,·,·,·,·
N/C(=N\OC(=O)c1cccc(F)c1)c1ccccn1,11*,8.2*,27,0,9,-1,12*,5.2*,1,5
COc1cccc(NC(=O)Nc2nccc(C)n2)c1,5.0*,8.1*,-7,0,13*,-2,13*,5.3*,1,4
COc1ccc(C(CNC(=O)c2cccc(S(=O)(=O)Nc3ccccc3OC)c2)N2CCCC2)cc1 (stereo not given),5.7*,-1,3,-1,0,1,6.3*,3.4*,·,·
Cc1ccc2c(c1)-c1c(cnn1CC(=O)NCCc1ccccc1F)CO2,0,0,·,-2,-1,·,·,·,·,·
